# Dicer processing: blocks human Dicer maturation of pre-miR-21 | z-score at 25 µM | 47,000 tested, 6% active | cat-ELCCA pre-miR-21 Dicer processing, chemiluminescence; active compounds read high; in the data active = z-score above about 3, passing the limit was not always enough;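 note: plate controls were vehicle for no effect and no enzyme for full effect; higher signal means more uncleaved substrate so more Dicer inhibition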
# * hit, by the source's call. The sample as a whole holds a higher share of hits than the screen did.
SMILES,Dicer processing
O=[N+]([O-])c1ccsc1NCc1ccccc1,-1.1
O=C(O)CSCC(=O)Nc1ccccn1,8.4
Cc1nc(Nc2nc3ccccc3o2)nc(-c2ccccc2)c1C#N,-0.7
Cc1ccc(S(C)(=O)=NC(=O)Nc2ccc(Cl)cc2)cc1 (stereo not given),0.02
O=C(CSC1=NCCS1)NC1Cc2ccccc2C1,0.6
Fc1ccc(NCc2cccnc2)cc1,3.2*
CCCCc1c(C)nc(N)[nH]c1=O,-0.14
O=C(Nc1ccc(Cl)cc1)c1cc2n(n1)C(C(F)(F)F)CC(c1ccco1)N2 (stereo not given),1.4
COc1ccc(OC)c(S(=O)(=O)N(C(=O)C(C)C)c2ccc3oc(=O)sc3c2)c1,-0.44
Cc1ccc2nc(Nc3nc(C)cc(=O)[nH]3)nc(C)c2c1,0.87
Cc1ccc2nc(S/C=C/C(=O)c3cccc(Br)c3)[nH]c2c1,3.5*
O=C(NCc1ccc(Cl)cc1)c1nn2c(C(F)(F)F)cc(-c3ccco3)nc2c1Cl,4.2*
CCCOc1ccc(C(Nc2ccccn2)c2ccc3cccnc3c2O)cc1 (stereo not given),2.6
Cn1cc(C2CC(=O)N(c3ccc(O)cc3)C2=O)c2ccccc21 (stereo not given),1.9
COC(=O)c1cc(S(=O)(=O)NCC2CN(Cc3ccccc3)CN(Cc3ccccc3)C2)oc1C,2.3
COc1ccc(/C=N/NC(=S)NN)cc1,-7.3
CCCC(=O)N(c1ccc2oc(=O)sc2c1)S(=O)(=O)c1cc(OC)ccc1OC,2.6
O=C(O)CCC(=O)c1ccc(Cl)cc1,-0.17
CSc1nc(N)nc(-c2ccccc2Cl)c1C#N,-1.4
Cn1cnnc1SCC(=O)Nc1ccc(F)cc1F,4.7*
COc1cccc(N2CCc3c(C)nc4ccc(Cl)cc4c32)c1,1.6
CC(C)N(Cc1ccccc1)C(=O)c1ccc(F)cc1F,-0.51
Nc1n[nH]c(-c2ccccc2)c1-c1ccccc1,3.5*
CC(NC(=O)OC(C)(C)C)C(=O)NCc1ccccc1 (stereo not given),-0.32
O=C1C2ON(c3ccccc3)C(c3ccco3)C2C(=O)N1c1ccc(Br)cc1 (stereo not given),0.66
SMILES,Dicer processing
COc1cc2nc(N3CCN(C(=O)c4ccco4)CC3)nc(N)c2cc1OC,0.19
CC(=O)c1c(C)[nH]c(-c2ccc(C)cc2)nc1=S,-0.59
O=C(Nc1ccc(-c2nc3ccccc3o2)c(O)c1)c1ccc([N+](=O)[O-])o1,0.35
CC1=NN(c2cccc(C(=O)O)c2)C(=O)C1,-3.6
COCCCN1C(=O)C(=O)/C(=C(\O)c2ccc(C)cc2)C12C(=O)N(C)c1ccccc12 (stereo not given),-1.7
O=C1Cc2ccccc2C(c2ccccc2)N1 (stereo not given),0.47
CC(=O)Nc1cccc(-n2nnc(SCc3ccccc3)n2)c1,1.1
O=[N+]([O-])c1cc(F)ccc1/C=C/N1CCCC1,1.2
COC(=O)C(O)(NC(=O)c1c(F)cccc1F)C(F)(F)F (stereo not given),-1.1
Cc1nnc2sc(-c3ccc(Cl)c(N)c3)nn12,-0.55
CC(C)(O)C#Cc1ccc(/C=N/Nc2c(Cl)cc(Cl)cc2Cl)cc1,2.5
O=C(c1nn2c(C(F)(F)F)cc(-c3ccc(F)cc3)nc2c1Cl)N1CCOCC1,4.2*
C=CC(=C)CC(NC)c1ccccc1 (stereo not given),1.5
CCCCc1c(O)nc(SC)[nH]c1=O,-0.23
N#Cc1c(SCC(=O)Nc2cc(Cl)cc(Cl)c2)nc2c(c1/C=C\c1ccccc1)CCC2,-0.39
COc1c(-c2ccccc2)oc2ccccc2c1=O,0.68
CCc1cccc(CC)c1NC(=S)NN,3.1*
Cc1cccc(C)c1NC(=S)N1CCCc2ccccc21,0.2
Cn1nc(CC(=O)Nc2nnc(SCCC(=O)Nc3ccccc3)s2)c2ccccc2c1=O,-0.28
CCOCCOC(=O)COc1ccc2c(=O)c(Oc3cc(C)ccc3C)coc2c1,3.4*
CCOC(=O)c1c(C)oc2ccc(OCc3ccc(F)cc3)cc12,0.96
O=C(O)c1cccc(-c2cccc(C(=O)O)c2)c1,6.2*
Fc1ccc(C2=CSC3=NCCCN23)cc1F,-0.97
O=C(Nc1ccccc1)c1ccc2ccccc2c1O,0.47
O=C(N/N=C/c1c(Cl)cccc1Cl)c1nc(COc2ccccc2Cl)no1,-0.14
SMILES,Dicer processing
COc1ccc(-c2cnn3c(N)c(-c4ccc(Cl)cc4)cnc23)cc1OC,0.57
Cc1cc(=O)[nH]c(SCC(=O)O)n1,1.3
CCCCCCn1c(C(C)O)nc2ccccc21 (stereo not given),-0.51
CCOCCOC(=O)C1=C(C)NC2=C(C(=O)CC(c3cccs3)C2)C1c1ccc(O)c(OC)c1 (stereo not given),5*
Fc1ccc(/C=N/Nc2nnc3c(n2)[nH]c2ccccc23)cc1,-0.21
COc1ccc(C2CC(=O)C3=C(C2)NC(C)=C(C(=O)OC(C)C)C3c2ccccn2)cc1 (stereo not given),0.15
Cc1ccc(-c2nc(NCCCN3CCOCC3)c3ccccc3n2)cc1,-0.32
c1ccc(-c2nn3c(-c4ccccc4)nnc3s2)cc1,-0.02
O=C1CC(Nc2ccccc2)C=C1Nc1ccccc1 (stereo not given),-0.09
N#CCCCCOc1ccc2c(=O)cc(-c3ccccc3)oc2c1,0.21
Clc1ccc(COc2ccncc2)c(Cl)c1,0.99
O=[N+]([O-])c1cccc2cn[nH]c12,-0.78
CCn1c[n+](CC(O)COc2ccccc2)c2ccccc21 (stereo not given),-1.8
Cc1cc(=O)[nH]c(SCC(N)=O)n1,4.6*
COC(=O)CSCc1n[nH]c(=O)c2ccccc12,-0.76
O=C1c2oc3ccc(F)cc3c(=O)c2C(c2cccc(O)c2)N1Cc1ccccc1 (stereo not given),0.78
COC(=O)CSc1cc(C)nc(NC(C)=O)n1,0.03
CCOC(=O)c1c(NC(=O)CSc2nnc(C)c(=O)[nH]2)sc2c1CCCC2,3.3*
Cc1ccc(-c2n[nH]c(S(C)(=O)=O)c2C#N)cc1,-2.1
O=C1SC(Nc2cccc(Cl)c2)C(=O)N1c1ccccc1 (stereo not given),0.86
CC(=O)Oc1ccc2nc(-c3ccccc3)oc(=O)c2c1,0.82
Fc1ccc(CSc2nnnn2-c2cccc(Cl)c2)cc1,0.46
O=C(CSc1n[nH]c(=O)n1-c1cccc(F)c1)Nc1cc(Cl)cc(Cl)c1,0.29
CSc1nc(-c2ccco2)nn1C(=O)c1ccc(C)cc1,3.2*

# Bioassay records deposited in PubChem by Center for Chemical Genomics, University of Michigan.
